About 83,000 compounds went through this panel and 20% of them were active in at least one assay; those are over-represented in the sample as a whole.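 Plates (96-well) were seeded with cells, treated with compound at one concentration, and incubated for 48 hours before percent growth was determined.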 Values without a mark were called inactive. The source made the active and inactive calls.

This experiment deals with SW-620 colon. As to the kind of experiment: NCI-60 one-dose screen, 48 h (100 = growth as untreated, 0 = no growth, -100 = all killed). Conditions: 10 µM unless noted. As for the experimental part:
Growth inhibition of the SW-620 human tumor cell line is measured as a screen for anti-cancer activity. Cells are grown in 96 well plates and exposed to the test compound for 48 hours. Compounds are tested at a single concentration, which is 10^-5 M for most compounds. The reported endpoint is percent growth (GI% or GIPRCNT), where numbers from 0 - 100% represent growth inhibition, and numbers from -100% - 0 represent cell death. For example, a value of 40 represents 60% growth inhibition. A value of 0 means no net growth occurred over the course of the experiment. A value of -40 indicates 40% of cells at the beginning of the experiment died by the end of the experiment. A value of -100 means all cells are dead at the end of the experiment.
NCI-60 Human Tumor Cell Lines Screen was performed using the standard one-dose NCI protocol, which is described in more detail at https://dtp.cancer.gov/discovery_development/nci-60/default.htm.
Compounds with GIPRCNT values below 10 were considered active. Activity score was based on GIPRCNT using the following formula: […]
Score is 0 for GIPRCNT values of 100 or above, 50 for GIPRCNT values of 0, and 100 for GIPRCNT values of -100.
As for `NC(N)=Nc1ccc(Oc2cccc(NC(N)=Nc3ccc(Cl)c(C(F)(F)F)c3)c2)cc1`, the growth is 57%.
In the case of `Cc1[nH]c(C(=O)Nc2ccccc2OCc2cccc(C(=O)N3CCC[C@@H](N)C3)c2)c(Cl)c1Cl` it was -75.9% (active); in that of `CCCCCc1ccc(S(=O)(=O)Nc2cccc(-c3csc(NC(=O)CN4CCN(CCO)CC4)n3)c2)cc1`, 74.3%; in that of `O=C(Nc1ccc(Br)cc1)Nc1nc2ccc([N+](=O)[O-])cc2s1`, 3.15% (active).
Under `COc1cc(/C=C2\C(=O)Nc3cc(Cl)ccc32)ccc1OCc1ccc(F)cc1` stands 98.2%; under `O=C(CN1CCN(c2cc(=O)n(-c3ccccc3)c3ccccc23)CC1)Nc1cccc(C(F)(F)F)c1`, 75%; under `Cc1cccc(/C=C/C(=O)Nc2ncc(Cc3cccc(C)c3)s2)c1`, 16.8%.
As to `CC1(C)CC[C@]2(C(=O)N3CCOCC3)CC[C@]3(C)C(=CC[C@@H]4[C@@]5(C)C/C(=C/c6ccccn6)C(=O)C(C)(C)[C@@H]5CC[C@]43C)[C@@H]2C1`, the growth is 69.6%.
`COc1cc(OC)c(/C=C/S(=O)(=O)Cc2ccc(OC)c(NCC(=O)NO)c2)c(OC)c1`: the growth was 28.3%.
Under `COc1cccc(C(=O)Nc2cccc(C#Cc3cccc4[nH]nc(N)c34)c2)c1` stands 34%; under `CS(=O)(=O)Nc1cc(-c2ccc3ncc(C#N)c(Nc4cccc(Cl)c4F)c3c2)cnc1Cl`, 4.99% (active); under `Cc1ccc2sc3c(c2c1)OC(N)=C(C#N)C3c1ccc(Cl)cc1` (stereo not given), 63.4%.
Consider `CC1(C)CC[C@]2(C(=O)O)CC[C@]3(C)C(=CC[C@@H]4[C@@]5(C)CC/C(=N\OCCC#N)C(C)(C)[C@@H]5CC[C@]43C)[C@@H]2C1`, for which the growth was 94.2%.
In the case of `O=C(CN1CCN(c2cc(=O)n(-c3ccccc3)c3ccccc23)CC1)Nc1nc(-c2ccccc2)cs1` it was 68.6%.
Under `C=C(C)[C@@H]1CC[C@]2(C(=O)NCCCCCN(CCC#N)CCC#N)CC[C@]3(C)[C@H](CC[C@@H]4[C@@]5(C)CCC(=O)C(C)(C)[C@@H]5CC[C@]43C)[C@@H]12` stands 97.4%; under `COc1ccc(C2CC(c3ccc(Nc4nc(NCCO)nc(N5CCOCC5)n4)cc3)=Nc3c(N)nc(N)nc3N2)cc1` (stereo not given), 101%.
Under `C#CCOC(=O)[C@@H]1CCCN1CC#C` stands 96.7%; under `O=C(CSc1nc2ccccc2c(=O)n1-c1ccccc1)Nc1cccc(C(=O)/C=C/c2ccccc2)c1`, 90%; under `COc1c(N2CC3CCCNC3C2)c(F)cc2c(=O)c(C(=O)N/N=C/c3ccc(N(C)C)cc3)cn(C3CC3)c12` (stereo not given), 80.7%.
Turning to `O=C(c1ccc(O)cc1)[C@@H]1CN[C@@]2(C(=O)Nc3ccccc32)[C@H]1c1ccc(F)cc1`, the growth was 105%.
Under `CC(=O)N1N=C(c2cccc(-n3cccc3)c2)CC1c1cccc(F)c1` (stereo not given) stands 96%; under `CCOP(=O)(OCC)OC[C@]12CCC(C)(C)C=C1[C@H]1CC[C@@H]3[C@@]4(C)CC[C@H](OP(=O)(OCC)OCC)C(C)(C)[C@@H]4CC[C@@]3(C)[C@]1(C)CC2`, -48.4% (active).
Under `CN(C)CCNC(=O)c1ccc(-c2nc3ccc4[nH]ncc4c3c3c2COCC3)cc1` stands 3.1% (active); under `Cc1ccc(C2=Nn3c(nnc3-c3ccccc3)SC2)cc1`, 13.3%; under `COc1cc(-c2nn(C(C)(C)C)cc2-c2ccnc(NCCCNS(=O)(=O)c3cccc(F)c3)n2)ccc1Cl`, 89.7%.
With `N/C(=N\C(N)=N\c1nc2ccccc2s1)c1ccncc1Cl`, the growth is 24.1%.
On to `CCOC(=O)c1c(Nc2ccccc2)nn2c(-c3ccc(OC)cc3)ccnc12`, for which the growth was 95.1%.
On to `COc1ccc(N2C(=O)c3cc(Cl)ccc3NC2SCc2ccccc2)cc1` (stereo not given), for which the growth was 103%.
For the molecule `Cc1ccc(S(=O)(=O)NCCNc2nc(Nc3ccc(N4CCN(C)CC4)cc3)nc3ccsc23)cc1`, the growth is 103%.
In the case of `CCc1nn2c(C)cc(C)nc2c1Cc1ccc(/C=C/CN2CCN(CCOCCOCCN3CCN(C/C=C/c4ccc(Cc5c(CC)nn6c(C)cc(C)nc56)cc4)CC3)CC2)cc1` it was -50.4% (active); in that of `Brc1ccccc1/C=N/Nc1nc(N/N=C/c2ccccc2Br)nc(N2CCOCC2)n1`, 96.7%.
In the case of `COC[C@]12CCC(C)(C)C[C@H]1C1=CC[C@@H]3[C@@]4(C)CCCNC(C)(C)[C@@H]4CC[C@@]3(C)[C@]1(C)CC2` it was -61.6% (active); in that of `CN1CCN(Cc2ccc(NC(=O)c3cncc(C#Cc4cnn5cccnc45)c3)cc2C(F)(F)F)CC1`, 0.2% (active).
Under `O=C1[C@@H]2Cc3c([nH]c4ccccc34)[C@H](c3c(Cl)cccc3Cl)N2C(=O)CN1C1CCN(CC2CCCCC2)CC1` stands 10.2%; under `CS(=O)(=O)c1ccc(-c2nn(-c3ccccc3)cc2/C=N/NC(=O)c2nc(N)n[nH]2)cc1`, 88.4%.
On to `CCn1c(SCC(=O)Nc2cccc(C(=O)/C=C/c3cc(OC)c(OC)c(OC)c3)c2)nc2ccccc2c1=O`, for which the growth was 14.9%.
Regarding `COc1ccc(Cn2cc3c(c2-c2cc(OC)c(OC)c(OC)c2)CCc2c(CN4CCCC4)noc2-3)cc1`, the growth is 26.4%.
As for `CC1(C)CC[C@]2(CN)CC[C@]3(C)C(=CC[C@@H]4[C@@]5(C)CCCNC(C)(C)[C@@H]5CC[C@]43C)[C@H]2C1`, the growth is 102%.
In the case of `NS(=O)(=O)c1ccc(-n2cc(CN3CCCCC3)nn2)cc1` it was 106%.
Take `C=C(C=O)[C@@H]1CC[C@]2(CO)CC[C@]3(C)[C@H](CC[C@@H]4[C@@]5(C)CCCNC(C)(C)[C@@H]5CC[C@]43C)[C@@H]12`: the growth was 1.41% (active).

The values above are taken from PubChem BioAssay (NCI).
